Source: PubChem BioAssay (NCI)
This is part of a sample that, as a whole, favours compounds with a hit. Of some 79,000 tested, about 15% had one in any assay. A number with no mark means an inactive call. Active and inactive are the calls of the source. No stated cut-off is given here; in the data, active means growth inhibition above about 70%; inactive means the rest.

Assays:
[1] = NCI Yeast Anticancer Drug Screen. Data for the rad52 strain (AID 147);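 further: 0% = growth of vehicle-treated control cultures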; conditions: S. cerevisiae rad52 mutant growth inhibition, active compounds read high
In short: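 Genetically altered yeast (DNA damage repair defect) treated with compound; inhibition calculated relative to vehicle.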

[2] = NCI Yeast Anticancer Drug Screen. Data for the wt1 strain (AID 149);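 further: 0% = growth of vehicle-treated wt1 cultures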; conditions: S. cerevisiae wt1 strain (SPY 50644) growth inhibition, active compounds read high
In short: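 Growth inhibition read against vehicle controls after compound exposure of the wt1 yeast strain.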

[3] = NCI Yeast Anticancer Drug Screen. Data for the rad50EPP+ strain (AID 151);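 further: 0% = growth of vehicle-treated control cultures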; conditions: S. cerevisiae rad50 mutant strain, active compounds read high
In short: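 Strain rad50EPP+; compound exposure; % growth inhibition vs vehicle.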

[4] = NCI Yeast Anticancer Drug Screen. Data for the mgt1 strain (AID 153); conditions: S. cerevisiae mgt1 mutant growth inhibition, active compounds read high
In short: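 Read-out: yeast growth inhibition vs vehicle control. Strain mgt1, drawn from a panel altered in DNA damage repair or cell cycle control.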

[5] = NCI Yeast Anticancer Drug Screen. Data for the rad50 strain (AID 155);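 further: 0% = growth of vehicle-only cultures of the same strain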; conditions: S. cerevisiae rad50 strain growth inhibition, active compounds read high
In short: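 Readout: growth inhibition relative to vehicle-treated cultures. Compound exposure was carried out in a genetically defined yeast strain deficient in DNA damage repair.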

[6] = NCI Yeast Anticancer Drug Screen. Data for the mec2-1 strain (AID 157); conditions: S. cerevisiae mec2-1 strain, active compounds read high
In short: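 Cells of the genetically defined mec2-1 yeast strain are incubated with test compound. Inhibition of growth is calculated against vehicle-treated controls.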

[7] = NCI Yeast Anticancer Drug Screen. Data for the sgs1 mgt1 strain (AID 161);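 further: 0% = growth of cultures given vehicle only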; conditions: S. cerevisiae sgs1 mgt1 strain, active compounds read high
In short: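 Test agents were incubated with a DNA-repair-mutant yeast strain. Growth was then read and compared against vehicle-treated controls.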

[8] = NCI Yeast Anticancer Drug Screen. Data for the CLN2oe strain (AID 163);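 further: 0% = growth of vehicle-only control cultures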; conditions: S. cerevisiae CLN2oe strain, active compounds read high
In short: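 Strain altered in cell-cycle control, incubated with compound; growth compared to solvent-treated controls.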

[9] = NCI Yeast Anticancer Drug Screen. Data for the cln2 rad14 strain (AID 165);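 further: 0% = growth equal to vehicle treated cultures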; conditions: S. cerevisiae cln2 rad14 strain, active compounds read high
In short: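 The screen exposed genetically defined yeast (cln2 rad14) to test compounds and scored growth inhibition relative to vehicle-treated controls.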

[10] = NCI Yeast Anticancer Drug Screen. Data for the bub3 strain (AID 167); conditions: S. cerevisiae bub3 mutant strain, active compounds read high
In short: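 Readout: yeast growth inhibition, expressed relative to vehicle-only wells. The test organism is a mutant strain from a panel with lesions in DNA repair or checkpoint genes.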

[11] = NCI Yeast Anticancer Drug Screen. Data for the wt2 strain (AID 169);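 further: 0% = growth of vehicle-treated yeast cultures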; conditions: S. cerevisiae wt2 strain growth inhibition, active compounds read high
In short: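 Steps: yeast strain treated with compound; growth recorded; inhibition calculated relative to cultures given vehicle alone.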

[12] = NCI Yeast Anticancer Drug Screen. Data for the mlh1 strain (AID 171);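 further: 0% = growth of vehicle-treated control cultures of the same strain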; conditions: S. cerevisiae mlh1 strain growth inhibition, active compounds read high
In short: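 Yeast screen: mutant strain plus compound, growth scored against vehicle control wells.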

[13] = NCI Yeast Anticancer Drug Screen. Data for the sgs1 strain (AID 173);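 further: 0% = growth of vehicle-only control cultures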; conditions: S. cerevisiae sgs1 mutant, active compounds read high
In short: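 Inhibition of yeast growth served as the measure. The mutant strain was treated with each compound, and growth was normalised to cultures receiving vehicle alone.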

[14] = NCI Yeast Anticancer Drug Screen. Data for the mlh1 rad18 strain (AID 175); conditions: S. cerevisiae mlh1 rad18 strain growth inhibition, active compounds read high
In short: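 Compound-treated yeast growth, normalised to vehicle controls. Strain bears defined DNA repair mutations.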

[15] = NCI Yeast Anticancer Drug Screen. Data for the rad18 strain (AID 177); conditions: S. cerevisiae rad18 mutant growth inhibition, active compounds read high
In short: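 Inhibition values reflect reduced yeast growth compared with vehicle-treated controls, using a strain engineered with a DNA damage repair defect.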

[16] = at 5.0 µM (retest, dose inferred, filed as 0.5)
[17] = at 50.0 µM (retest, dose inferred, filed as 5.0)

Structure (SMILES): O=C1C=C(c2ccccc2)OC1(c1ccccc1)N1CCOCC1 (stereo not drawn)
- growth inhibition ([1]; at 1.2 µM): -1%
- growth inhibition ([1]; at 3.7 µM): -1%
- growth inhibition ([1]; at 11.0 µM): 3%
- growth inhibition ([1]; at 33.0 µM): 16%
- growth inhibition ([1]; at 100.0 µM): 98% (active)
- growth inhibition ([2]; at 1.2 µM): -1%
- growth inhibition ([2]; at 3.7 µM): 2%
- growth inhibition ([2]; at 11.0 µM): -4%
- growth inhibition ([2]; at 33.0 µM): -7%
- growth inhibition ([2]; at 100.0 µM): 98% (active)
- growth inhibition ([3]; at 1.2 µM): 3%
- growth inhibition ([3]; at 3.7 µM): 7%
- growth inhibition ([3]; at 11.0 µM): 7%
- growth inhibition ([3]; at 33.0 µM): 10%
- growth inhibition ([3]; at 100.0 µM): 17%
- growth inhibition ([4]; at 1.2 µM): -5%
- growth inhibition ([4]; at 3.7 µM): -6%
- growth inhibition ([4]; at 11.0 µM): -4%
- growth inhibition ([4]; at 33.0 µM): 59%
- growth inhibition ([4]; at 100.0 µM): 98% (active)
- growth inhibition ([5]; at 1.2 µM): 1%
- growth inhibition ([5]; at 3.7 µM): 4%
- growth inhibition [5, 16]: -20%
- growth inhibition ([5]; at 11.0 µM): 1%
- growth inhibition ([5]; at 33.0 µM): 19%
- growth inhibition [5, 17]: 69%
- growth inhibition ([5]; at 50.0 µM): -0.2%
- growth inhibition ([5]; at 100.0 µM): 98% (active)
- growth inhibition ([6]; at 1.2 µM): -1%
- growth inhibition ([6]; at 3.7 µM): 4%
- growth inhibition [6, 16]: -12%
- growth inhibition ([6]; at 11.0 µM): 3%
- growth inhibition ([6]; at 33.0 µM): 8%
- growth inhibition [6, 17]: 0%
- growth inhibition ([6]; at 50.0 µM): -5.95%
- growth inhibition ([6]; at 100.0 µM): 98% (active)
- growth inhibition [7, 16]: -2%
- growth inhibition [7, 17]: 90% (active)
- growth inhibition ([7]; at 50.0 µM): 55.7%
- growth inhibition ([8]; at 1.2 µM): 1%
- growth inhibition ([8]; at 3.7 µM): -4%
- growth inhibition ([8]; at 11.0 µM): 6%
- growth inhibition ([8]; at 33.0 µM): 0%
- growth inhibition ([8]; at 100.0 µM): 97% (active)
- growth inhibition [9, 16]: 2%
- growth inhibition [9, 17]: 14%
- growth inhibition ([9]; at 50.0 µM): 19.9%
- growth inhibition ([10]; at 1.2 µM): 0%
- growth inhibition ([10]; at 3.7 µM): -1%
- growth inhibition [10, 16]: -1%
- growth inhibition ([10]; at 11.0 µM): 4%
- growth inhibition ([10]; at 33.0 µM): 14%
- growth inhibition [10, 17]: 44%
- growth inhibition ([10]; at 50.0 µM): -27.7%
- growth inhibition ([10]; at 100.0 µM): 98% (active)
- growth inhibition ([11]; at 1.2 µM): 0%
- growth inhibition ([11]; at 3.7 µM): -1%
- growth inhibition ([11]; at 11.0 µM): -3%
- growth inhibition ([11]; at 33.0 µM): 52%
- growth inhibition ([11]; at 100.0 µM): 98% (active)
- growth inhibition ([12]; at 1.2 µM): 3%
- growth inhibition ([12]; at 3.7 µM): 1%
- growth inhibition ([12]; at 11.0 µM): -7%
- growth inhibition ([12]; at 33.0 µM): 55%
- growth inhibition ([12]; at 100.0 µM): 98% (active)
- growth inhibition ([13]; at 1.2 µM): 0%
- growth inhibition ([13]; at 3.7 µM): 0%
- growth inhibition ([13]; at 11.0 µM): 4%
- growth inhibition ([13]; at 33.0 µM): 76% (active)
- growth inhibition ([13]; at 100.0 µM): 98% (active)
- growth inhibition [14, 16]: -17%
- growth inhibition [14, 17]: 75% (active)
- growth inhibition ([14]; at 50.0 µM): -1.85%
- growth inhibition ([15]; at 1.2 µM): 1%
- growth inhibition ([15]; at 3.7 µM): -4%
- growth inhibition ([15]; at 11.0 µM): -2%
- growth inhibition ([15]; at 33.0 µM): 7%
- growth inhibition ([15]; at 100.0 µM): 98% (active)

Structure (SMILES): CC(=O)OC1CCC2(C)C(=CC(C3C=C4CC(OC(C)=O)CCC4(C)C4=C3C3CC5OC6(CCC(C)CO6)C(C)C5C3(C)CC4)C3=C2CCC2(C)C3CC3OC4(CCC(C)CO4)C(C)C32)C1 (stereo not drawn)
- growth inhibition ([1]; at 1.2 µM): 0%
- growth inhibition ([1]; at 3.7 µM): 3%
- growth inhibition ([1]; at 11.0 µM): 7%
- growth inhibition ([1]; at 33.0 µM): 20%
- growth inhibition ([1]; at 100.0 µM): 88% (active)
- growth inhibition ([2]; at 1.2 µM): 1%
- growth inhibition ([2]; at 3.7 µM): -1%
- growth inhibition ([2]; at 11.0 µM): 0%
- growth inhibition ([2]; at 33.0 µM): 9%
- growth inhibition ([2]; at 100.0 µM): 11%
- growth inhibition ([3]; at 1.2 µM): 1%
- growth inhibition ([3]; at 3.7 µM): 2%
- growth inhibition ([3]; at 11.0 µM): 25%
- growth inhibition ([3]; at 33.0 µM): 65%
- growth inhibition ([3]; at 100.0 µM): 76% (active)
- growth inhibition ([4]; at 1.2 µM): 1%
- growth inhibition ([4]; at 3.7 µM): -3%
- growth inhibition ([4]; at 11.0 µM): -2%
- growth inhibition ([4]; at 33.0 µM): 24%
- growth inhibition ([4]; at 100.0 µM): 83% (active)
- growth inhibition ([5]; at 1.2 µM): 0%
- growth inhibition ([5]; at 3.7 µM): 1%
- growth inhibition [5, 16]: -7%
- growth inhibition ([5]; at 11.0 µM): 2%
- growth inhibition ([5]; at 33.0 µM): 6%
- growth inhibition [5, 17]: 45%
- growth inhibition ([5]; at 50.0 µM): 91.3% (active)
- growth inhibition ([5]; at 100.0 µM): 64%
- growth inhibition ([6]; at 1.2 µM): -2%
- growth inhibition ([6]; at 3.7 µM): 0%
- growth inhibition [6, 16]: -12%
- growth inhibition ([6]; at 11.0 µM): 1%
- growth inhibition ([6]; at 33.0 µM): 9%
- growth inhibition [6, 17]: 33%
- growth inhibition ([6]; at 50.0 µM): 45%
- growth inhibition ([6]; at 100.0 µM): 75% (active)
- growth inhibition [7, 16]: -10%
- growth inhibition [7, 17]: 64%
- growth inhibition ([7]; at 50.0 µM): 90.7% (active)
- growth inhibition [9, 16]: 37%
- growth inhibition [9, 17]: 60%
- growth inhibition ([9]; at 50.0 µM): -4.25%
- growth inhibition ([10]; at 1.2 µM): 0%
- growth inhibition ([10]; at 3.7 µM): -1%
- growth inhibition [10, 16]: -2%
- growth inhibition ([10]; at 11.0 µM): -3%
- growth inhibition ([10]; at 33.0 µM): 2%
- growth inhibition [10, 17]: 69%
- growth inhibition ([10]; at 50.0 µM): 74.2% (active)
- growth inhibition ([10]; at 100.0 µM): 61%
- growth inhibition ([11]; at 1.2 µM): -2%
- growth inhibition ([11]; at 3.7 µM): -3%
- growth inhibition ([11]; at 11.0 µM): -1%
- growth inhibition ([11]; at 33.0 µM): 25%
- growth inhibition ([11]; at 100.0 µM): 93% (active)
- growth inhibition ([12]; at 1.2 µM): -1%
- growth inhibition ([12]; at 3.7 µM): 0%
- growth inhibition ([12]; at 11.0 µM): 0%
- growth inhibition ([12]; at 33.0 µM): 12%
- growth inhibition ([12]; at 100.0 µM): 69%
